Data: PubChem BioAssay AID1159580 (chemical genetic matrix, 2015)
Among all 5,500 compounds or so, about 2,000 (36%) were called active. Inconclusive results (about 18%) are left out. Cut-off read from the data, not from the text of the source: active = normalized growth mostly below about 0.91 (no sharp cut-off); inconclusive = no clear call, values can overlap the other calls; inactive = mostly above about 0.92. The list shows a part of the results.

Test: chemical genetic growth profiling, strain panel (AID 1159580);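 note: tested at 20 µM; growth read once vehicle control cultures reached saturation at 30 °C; 1 = growth at the plate median or of vehicle wells; lower values mean less growth of the strain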
Details: S. cerevisiae deletion strains, growth OD

Measured: normalized growth

C[Se]C[C@H](N)C(=O)O
inactive: locus YAL013W, strain DEP1, active compounds read low 0.981 | locus YAL040C, strain CLN3, active compounds read low 1.05 | locus YCL061C, strain MRC1 (second series), active compounds read low 0.983 | locus YDR150W, strain NUM1, active compounds read low 1 | locus YDR363W, strain ESC2, active compounds read low 0.949 | locus YER002W, strain NOP16, active compounds read low 0.984 | locus YNL175C, strain NOP13, active compounds read low 0.953 | locus YNL197C, strain WHI3, active compounds read low 0.981 | locus YNL224C, strain SQS1, active compounds read low 0.97 | locus YNL322C, strain KRE1, active compounds read low 0.981 | locus YOR083W, strain WHI5 (second series), active compounds read low 0.984 | locus YPL241C, strain CIN2, active compounds read low 0.983
